# Experimental data: ChEMBL document CHEMBL3988442, “University of Dundee, Small-Polar-MMV Screening Library” (2021)
# Out of some 48,000 compounds screened, about 13,000 (27%) showed an effect of 50% or more. This is one part of the list.
# Test system: Wolbachia pipientis
# Test: Anti-Wolbachia Cell-Based Screen
# Format: functional
# Set-up: scale not given: in the data most compounds retested in dose-response had high values
# Settings: 5 µM
row,SMILES,Percent Effect
1,CNS(=O)(=O)c1cccc(C(C)NCc2ccc(C)c(C)c2)c1 (stereo not drawn),-2.241%
2,O=C(CCc1cccnc1)N1CCCCC1c1ccn2ccnc2n1 (stereo not drawn),103.4%
3,O[C@@]1(CNCCOc2ccccc2)CCCN2CCCC[C@@H]21,-8.201%
4,O=C(O)C(F)(F)F.O=C(O)C(F)(F)F.c1cncc(-c2ccc3c(c2)CCC32CCN(Cc3ccco3)CC2)c1,99.06%
5,CCNc1nc(C)c(C(=O)N(C)Cc2noc(C)n2)s1,-18.27%
6,COc1ccc(CN(C)[C@@H]2CN(C(=O)c3cccnc3)C[C@H]2O)cc1,87.24%
7,Cc1cc(Cn2cc(C#N)c(=O)c3ccccc32)on1,-11.07%
8,CC(C)N1CCCC(C(=O)N(C)CCCc2cnn(C)c2)C1 (stereo not drawn),-3.497%
9,COCC1CN(Cc2ccoc2)Cc2cn(CC3CCOCC3)nc21 (stereo not drawn),-9.673%
10,CCOC(=O)C1CCCCN1Cc1c[nH]nc1-c1cc2ccccc2o1 (stereo not drawn),10.01%
11,Cc1cc(C(=O)NCCn2nc3ccccn3c2=O)[nH]n1,-11.84%
12,CS(=O)(=O)N1Cc2ccccc2CC2(CCN(Cc3ccccn3)C2)C1 (stereo not drawn),113.9%
13,N#Cc1ccc(SCCC(=O)Nc2ccc(CC(N)=O)cc2)cc1,-23.76%
14,Cc1ccc(CNC(=O)C2CCN(C(=O)C(C)C)CC2)n1C,-14.75%
15,Cc1nc(-c2cnn(C)c2)nc2c1CN(C(=O)c1ccc[nH]1)CC2,-2.829%
16,O=C(c1ncoc1-c1ccco1)N1CCCN(c2ncccn2)CC1,-13.17%
17,CC(=O)NCc1nc(CCOc2ccc(Cl)cc2)no1,-0.6631%
18,O=C(Cc1cc(-c2ccc3c(c2)OCCO3)on1)NCc1ccccn1,5.76%
19,COc1ccc(C[C@H]2CN(c3nnc(C)s3)CC[C@@H]2OC)cc1.O=C(O)C(F)(F)F,83.05%
20,COCC(NC(=O)c1ccc(O)nc1)c1ccc(C)o1 (stereo not drawn),3.678%
21,CC(C)Cc1noc(CN2CCN(c3nccs3)CC2)n1,-10.34%
22,Cc1nccc(C(=O)N2CCCN(Cc3cnn(C(C)C)c3)CC2)n1,5.245%
23,CC(C)N1C[C@@H]2CN(C(=O)NCc3ccccc3)CCC[C@]2(C(=O)O)C1.O=C(O)C(F)(F)F,-4.508%

row,SMILES,Percent Effect
1,OC(COc1ccc2c(c1)OCO2)CN1CC(n2cccn2)C1 (stereo not drawn),-5.514%
2,O=C(NCc1cc[nH]n1)NCC(O)COc1cccc(F)c1 (stereo not drawn),-0.04004%
3,CC(C)c1noc(CN2CCCN(Cc3cccs3)CC2)n1,67.59%
4,CC(NC(=O)C1CCN(C(C)C)CC1)c1nncn1C1CCCC1 (stereo not drawn),-21.33%
5,CC(C)[C@@H]1CN(Cc2ccccn2)C[C@H]1NS(=O)(=O)N(C)C,-0.7917%
6,COCCC(=O)N1CCN(CC2CC2)c2nc(C)ccc2C1.O=C(O)C(F)(F)F,-15.14%
7,Nc1nccnc1C(=O)N1CCN(Cc2cccc3ccccc23)CC1,-30.2%
8,CN(C)CCN1CCO[C@@H]2CCN(C(=O)c3cccn3C)CC[C@H]21,111.2%
9,COc1cc(N2CC[C@H]3O[C@@H](C(=O)NC4CCCC4)CC[C@H]32)ncn1.O=C(O)C(F)(F)F,90.73%
10,Cc1ccc(CN2CCC3(CC2)C(=O)N(CC(C)C)CCN3C)o1.O=C(O)C(F)(F)F.O=C(O)C(F)(F)F,-29.49%
11,O=c1oc(-c2ccc(F)cc2)nn1CN1CCN(C2CCCC2)CC1,-7.879%
12,CNc1ncc(CN(C)c2nc(C)c3ccc(S(C)(=O)=O)cc3n2)cn1,9.72%
13,CC(C)c1cc(C(=O)N2CCN(c3cccc(C(=O)O)c3)CC2)n(C)n1,1.445%
14,Cc1nc(NS(=O)(=O)c2cc(C)c(Br)cc2C)no1,12.58%
15,CN1CCCC(NC(=O)c2ccc(C(=O)c3cc[nH]c3)cc2)C1 (stereo not drawn),107.5%
16,Cn1nccc1-c1ncc(-c2cc(C(=O)O)n(CC3CC3)c2)cn1,118.9%
17,N#CC1C(=O)Nc2c(cnn2C2CCCC2)C12CCCCC2 (stereo not drawn),30.08%
18,CN(C)c1ncccc1CNC(=O)NCc1ccc(Cl)s1,103.5%
19,COc1ccccc1C(=O)N1CC(Cc2nccc3ccn(C)c23)C1,-2.36%
20,N#Cc1ncn(CCS(=O)(=O)c2ccc(Cl)cc2)n1,-0.6249%
21,O=C1OCCCN1Cc1nc(-c2ccncc2)no1,8.814%
22,CCN(CC)Cc1cn2c(n1)CN(Cc1c(C)noc1C)CC2.O=C(O)C(F)(F)F.O=C(O)C(F)(F)F,104%
23,CCC(=O)N1CCN(C(=O)c2ccc(OC)o2)[C@H]2CS(=O)(=O)C[C@H]21,0.8171%

row,SMILES,Percent Effect
1,CCCc1nnc2sc(C3CCS(=O)(=O)CC3)nn12,102.2%
2,CC(C)CNC(=O)Nc1ccc(CN2CCOC2=O)cc1,-13.36%
3,CN(C)C(=O)c1ccn(-c2ccc3ccccn23)n1,2.89%
4,O=C(CCc1cscn1)NS(=O)(=O)c1ccc2ccccc2c1,3.955%
5,Cc1cnc(N2CCC3(CC2)C(c2ccccc2)CC(=O)N3C)nc1 (stereo not drawn),8.622%
6,CC(=O)N1CCCC1c1ccc(C(=O)N2CCOCC2)s1 (stereo not drawn),-4.925%
7,C[C@@H]1CN(c2cccnn2)CC[C@@]1(O)C1CCOCC1,104.1%
8,CN(C)Cc1nc(C(C)(C)NC(=O)c2ccnn2C)no1,0.5486%
9,O=C(N[C@@H]1CCNC[C@H]1O)c1ccc(O)c(Cl)c1,22.9%
10,Cn1cc(CN2CC3(CCN(C(=O)c4ccoc4)C3)C2)cn1,3.005%
11,Cc1cccc(CN2C(=O)CC[C@@H]3[C@H]2CCN3C(=O)c2ccsc2)n1.O=C(O)C(F)(F)F,-10.27%
12,COc1cc(F)c(S(=O)(=O)NCc2ccnc(N(C)C)n2)cc1OC,0.6803%
13,NS(=O)(=O)c1ccc(C(=O)N2CCCC2c2ccccc2)o1 (stereo not drawn),114.9%
14,CCCC1CCCN(C(=O)Nc2ccnc(C(=O)N(C)C)c2)CC1 (stereo not drawn),-1.886%
15,CNC(=O)C1CN(C(=O)c2cccs2)CCN(S(C)(=O)=O)C1 (stereo not drawn),103.3%
16,CCn1ncc2c1C(COC)CN(S(=O)(=O)C1CC1)C2 (stereo not drawn),-7.886%
17,CC(=O)N1CCC(c2nc(C)cc(-c3ccccc3C(=O)O)n2)CC1,83.33%
18,OCC1(O)CCN(Cc2ccc(C3CCCCO3)o2)CC1 (stereo not drawn),2.159%
19,Cl.c1cc(CNCc2cccc3c2OCCCO3)cc(Cn2cncn2)c1,92.05%
20,Cc1nc(CCCNC(=O)c2coc(CN3CCOCC3)c2)sc1C,-5.742%
21,O=C(C1CCCCC1)N1CCCC([C@@H]2C[C@H](C(F)F)n3ncnc3N2)C1 (stereo partly drawn),100.7%
22,Cc1cc(C)n(CC(=O)N2CCC(NS(=O)(=O)c3ccccc3)CC2)n1,-8.172%
